Our source for the growth values is PubChem BioAssay (NCI).

Compounds without any hit were thinned out: in the full panel of roughly 83,000, 20% have a hit.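 Percent growth is the endpoint: 0 to 100 indicates growth inhibition (40 means 60% inhibition), 0 means no net growth, and negative values indicate cell death.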 A number with no mark means an inactive call. Calls of active or inactive are those of the source. How the source made its calls: active means growth percent below 10; inactive means the rest.

This assay relates to HL-60(TB) leukemia. Kind of assay: NCI-60 one-dose screen, 48 h (100 = growth as untreated, 0 = no growth, -100 = all killed). To be noted: 10 µM unless noted.
`CCCC(=O)CC(=O)c1ccccc1`: the growth was 112%.
Then `CCCCC(CCCCCC(CCCC)C1NC(C)Cc2cc(OC)c(OC)cc21)C1NC(C)Cc2cc(OC)c(OC)cc21` (stereo not given), with -79.7% (active); and `CCC(O)C(C)(C)C` (stereo not given), with 114%.
Regarding `CNC(=S)NC(C)(C)C`, the growth is 92.6%.
In the case of `Clc1ccc(OCc2nc(-c3ccccc3)n[nH]2)c(Cl)c1`, the growth is 94.9%.
Regarding `O=C(/C=C/c1ccc(Cl)cc1)c1ccc(Nc2nc(NCCO)nc(Nc3ccc(Cl)cc3)n2)cc1`, the growth was 99.4%.
On to `COC(=O)c1ccc2oc(NC(=O)c3ccc(N4CCOCC4)c([N+](=O)[O-])c3)nc2c1`, for which the growth is 96.7%.
For the compound `C=C1CC/C=C(\C)C(=O)C[C@@H]2[C@@H]1CC2(C)C`, the growth was 105%.
Then `CCN(CC)CCSCCCNc1c(C)cnc2cc(Cl)ccc12`, with 69.1%.
Then `ClCCOCCn1cnc2c(Cl)nc(Cl)nc21`, with 40.9%; and `O=C(N/N=C/c1ccc([N+](=O)[O-])o1)c1ccc(O)cc1`, with 19.8%.
Then `CCNc1nc(S(=O)(=O)CC)nc2ccccc12`, with 91.8%; and `Cc1cc(N2CCCCC2)nc(N(CCNc2ccnc3cc(Cl)ccc23)Cc2ccccn2)n1`, with 41.6%; and `CC(=O)OC[C@H]1OC(Sc2sc(C(=O)c3ccc(Cl)cc3)c(N)c2-c2nc3ccccc3s2)[C@H](OC(C)=O)[C@@H](OC(C)=O)[C@@H]1OC(C)=O` (stereo not given in full), with 108%.
Take `Cc1cc(Cl)ccc1Nc1nc(C(F)(F)F)ccc1C(=O)N/N=C/c1ccc(N(C)C)cc1`: the growth is 12.4%.
